The record followed here is PubChem BioAssay AID485344 (National Center for Advancing Translational Sciences (NCATS), 2010).

Molecules are shown by their SMILES. The whole screen tested about 340,000 compounds, of which about 6,900 (2%) were called active. This is one part of a sample in which actives are shown more often than they occur. A number with no mark means an inactive call. No stated cut-off is given here; in the data, active means inhibition above about 30%; inactive means below that, where a call was filed.

For the test, the target named is D(2) dopamine receptor (Homo sapiens) (UniProt P14416). The test is described as follows: HTS Assay for Allosteric Antagonists of the Human D2 Dopamine Receptor: Primary Screen for Antagonists. Further: 0% is about no effect. The note with it: HEK293 TREx D2 cells, calcium flux, dopamine EC80; at 10 µM; active compounds read high. In a few lines: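 Antagonism is scored as inhibition of an EC80 dopamine-evoked calcium signal in a force-coupled, tetracycline-inducible HEK293 T-REx D2 line, with compound present 180 s before agonist.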
D(2) dopamine receptor (Homo sapiens), sequence (P14416 whole entry, looked up): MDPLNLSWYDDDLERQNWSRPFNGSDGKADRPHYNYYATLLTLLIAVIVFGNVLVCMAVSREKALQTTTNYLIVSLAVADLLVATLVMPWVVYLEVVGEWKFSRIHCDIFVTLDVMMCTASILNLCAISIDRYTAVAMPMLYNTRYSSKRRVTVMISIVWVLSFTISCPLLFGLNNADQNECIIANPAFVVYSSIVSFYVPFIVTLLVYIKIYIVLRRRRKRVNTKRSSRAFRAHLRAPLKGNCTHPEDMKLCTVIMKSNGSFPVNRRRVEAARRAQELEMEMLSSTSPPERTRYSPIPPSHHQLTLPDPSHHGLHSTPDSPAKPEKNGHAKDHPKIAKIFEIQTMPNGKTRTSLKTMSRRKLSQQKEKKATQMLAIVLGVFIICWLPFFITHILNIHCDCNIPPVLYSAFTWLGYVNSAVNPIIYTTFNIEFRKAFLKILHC
As usually defined, the inhibition is the relative decrease from the control value, in per cent. As for `Cc1ccc(CC(=O)N(C)CC(=O)N(CC(C)C)c2c(N)n(CC(C)C)c(=O)[nH]c2=O)cc1C`, the inhibition was 15%.
Turning to `Cc1ccc(C(=O)OCC(=O)N2CC(C)CC(C)C2)cc1S(=O)(=O)N1CCCCC1` (configuration not stated), the inhibition is 19.3%.
Consider `Cc1ccc(C)c(OCC(=O)NNC(=O)C2CCC2)c1`, for which the inhibition is -10.9%.
Then `CN(C)CCOCCOc1ccc(Cl)c2ccccc12`, with -4.55%; and `Cc1ccc(NC(=O)CN(C)C(=O)c2cccc(S(=O)(=O)N3CCCC3)c2)cc1`, with -2.36%; and `CCOC(=O)N1CCN(Cc2nc3cc(NC(=O)CC)ccc3n2CC)CC1`, with 3.26%.
In the case of `CN(CC(=O)Nc1ccc(Cl)cc1)CC(=O)Nc1cccc2ccccc12` it was -6.32%; in that of `O=C(CCNC(=O)c1ccc(Br)cc1)NCC(c1ccco1)N1CCCCC1` (configuration not stated), 17%.
In the case of `CCN(C(=O)COC(=O)c1c(C)nn(-c2ccccc2)c1Cl)c1c(N)n(Cc2ccccc2)c(=O)[nH]c1=O` it was -3.1%.
Regarding `COc1cccc(OCC(O)CN2CCN(CCO)CC2)c1` (configuration not stated), the inhibition is -3.18%.
In the case of `Cc1nn(Cc2ccccc2)c(C)c1CNC(=O)c1ccc(F)c(S(=O)(=O)N2CCOCC2)c1` it was 5.64%.
In the case of `COC(=O)[C@]1(S(=O)(=O)c2ccccc2)C[C@@H]2ON=C(c3ccc(OC)cc3)[C@@H]2C1`, the inhibition was -8.41%.
Then `CC(=O)Nc1ccc(SCC(=O)Nc2ccccc2Oc2ccccc2)cc1`, with -7.41%.
In the case of `CCOC(=O)CNC(=O)CSc1nnc(-c2cccc(OC)c2)n1CC` it was -19.1%.
Then `CN(C(=O)COC(=O)c1cc(=O)[nH]c2ccccc12)C1CCCCC1`, with 6.97%; and `CN1CCN(c2ccc(NC(=O)c3ccc4c(c3)OCCO4)cc2Cl)CC1`, with -3.57%; and `CC1CN(CCCOc2ccccc2-c2ccccc2)CC(C)O1` (configuration not stated), with 49.7% (active).
Regarding `CC1CC1C(=O)OCC(=O)Nc1cccc(F)c1` (configuration not stated), the inhibition is 17.3%.
Consider `O=C(Nc1ccccn1)C1CCN(S(=O)(=O)c2ccccc2)CC1`, for which the inhibition is 5.14%.
In the case of `Cc1ccc(NC(=O)C(C)OC(=O)Cc2c[nH]c3ccccc23)cc1S(=O)(=O)N1CCOCC1` (configuration not stated) it was -4.91%; in that of `COc1cc(/C=N/NC(=O)Cc2ccccc2)cc(OC)c1OC`, 1.38%.
In the case of `COc1cc(CN2CCN(Cc3ccc(C)cc3)CC2)c([N+](=O)[O-])cc1OC` it was 88.1% (active).
In the case of `COc1ccc(NC(=O)CN(C)C(=O)c2cccc(S(=O)(=O)N3CCN(c4ccccc4)CC3)c2)cc1` it was -9.07%; in that of `CCN(CC)CCNC(=O)CCCCCn1c(=O)[nH]c2cc(C(=O)OC)ccc2c1=O`, -2.71%; in that of `Cc1ccccc1NC(=O)Cc1nc(COC(=O)c2cccnc2Cl)cs1`, 6.55%.
For the compound `Cc1ccsc1C(=O)NC1CCCCC1C` (configuration not stated), the inhibition was -11.1%.
Then `CC(C)C(=O)Nc1cccc(NC(=O)c2ccc([N+](=O)[O-])cc2Cl)c1`, with 39.3% (active).
In the case of `CC(=O)Nc1ccc(N2C(=O)C3C4C=CC(CC4)C3C2=O)cc1` (configuration not stated) it was 2.36%; in that of `O=C(COc1ccc([N+](=O)[O-])cc1)Nc1cccc(C(=O)Nc2ccccc2C(=O)O)c1`, 52% (active).
Regarding `NC(=O)NC(=O)C(OC(=O)CCNS(=O)(=O)c1ccccc1)c1ccccc1` (configuration not stated), the inhibition was 12.6%.
In the case of `CCC(=O)c1ccc(OCC(=O)Nc2ccc(N3CCCCC3)cc2)cc1` it was 19%; in that of `N/C(Cc1ccc([N+](=O)[O-])cc1)=N\OC(=O)C1CCCCC1`, 2.32%.
Then `O=C(N[C@@H](Cc1c[nH]c2ccccc12)C(=O)O)OCC1c2ccccc2-c2ccccc21`, with 5.76%.
For the compound `Cc1[nH]c2ccccc2c1C(=O)CN1CC(C)CC(C)C1` (configuration not stated), the inhibition is 14.4%.
Then `Cc1ccc(S(=O)(=O)N2CCOCC2)cc1NC(=O)COC(=O)c1cnccn1`, with -7.64%; and `O=S(=O)(Nc1cc(Cl)ccc1N1CCOCC1)c1ccccc1Cl`, with -22.2%; and `CC(C)=CCC/C(C)=C/C(=O)O`, with 55.4% (active).
Turning to `OCC1(CCOc2ccccc2)CCN(Cc2cn[nH]c2-c2ccccc2)CC1`, the inhibition is -12.6%.
In the case of `CC(C)COc1ccc(C(=O)OCC(=O)NCCC2=CCCCC2)cc1`, the inhibition is 5.26%.
In the case of `CC(C)CN(C(=O)CSc1ncnc2sccc12)C1CCS(=O)(=O)C1` (configuration not stated) it was 6.11%; in that of `CCOc1ccc(C(O)Cn2c(=N)n(CCN3CCCCC3)c3ccccc32)cc1` (configuration not stated), -7.44%.
For the compound `Cc1ccccc1C(=O)NC(=S)Nc1ccc(N2CCN(C(=O)c3ccccc3)CC2)cc1`, the inhibition was -1.88%.
Consider `CCOC(=O)C1CCN(C(=O)c2ccccc2N(C)S(=O)(=O)c2ccccc2)CC1`, for which the inhibition is -8.5%.
Then `Clc1ccccc1CSc1nnc(-c2ccco2)c(-c2ccco2)n1`, with 34.6% (active).
As for `O=C(CSc1nc2ccccc2c(=O)n1CCCO)NC1CC1`, the inhibition was -4.48%.
In the case of `COc1ccc(OC)c(NC(=S)N2CCc3ccccc3C2)c1` it was 16.6%.
Then `Cc1cc(C)cc(OCC(=O)Nc2ccc(N3CCOCC3)cc2N2CCOCC2)c1`, with -19.7%.
Then `COc1ccc(S(=O)(=O)N2CCN(CC(=O)N3c4ccccc4CC3C)CC2)cc1OC` (configuration not stated), with -15.7%; and `CN(CCC(=O)Nc1cc(S(=O)(=O)N(C)C)ccc1Cl)CC(=O)Nc1ccc(F)cc1`, with 50.6% (active).
As to `CC1CN(C(=O)CCC(=O)NCc2cccnc2)c2ccccc2O1` (configuration not stated), the inhibition is 35.5% (active).
For `C#CCOCCOCCOCCNc1nc(N2CCN(C(=O)CCCCCCCCCCNC(=O)[C@H](CCCCN)n3cc(C)nn3)CC2)nc(N2CCN(C(=O)CCCCCCCCCCNC(=O)[C@H](CO)n3cc(CCCSC)nn3)CC2)n1`, the inhibition is -18.3%.
In the case of `Cn1c(=O)c(=O)n(C)c2cc(S(=O)(=O)NCCN3CCN(c4ccccc4F)CC3)ccc21` it was 42.8% (active); in that of `COc1ccccc1N1CCN(Cc2cc(OC)c3c(c2)OCO3)CC1`, 85.7% (active).
As for `CCN(c1ccccc1)S(=O)(=O)c1ccc(OCC(=O)N2CCCC2)cc1`, the inhibition was -6.24%.
Then `O=C(NCCCN1CCN(c2ccccc2F)CC1)C1CCC(=O)N1C1CCCCC1` (configuration not stated), with 55.7% (active); and `COc1cccc(OCCCN2CCCCCC2)c1`, with -12.6%.
Then `COc1cccc(NC(=O)CN(C)CC(=O)c2c(N)n(Cc3ccccc3)c(=O)n(C)c2=O)c1`, with -15.4%.
